What follows are sequences tested against ZNF721 full-length (Homo sapiens, UniProt Q8TF20-2 1-923) (assay: HT-SELEX; 20 mM HEPES pH 7, 140 mM KCl, 5 mM NaCl, 1 mM K2HPO4, 2 mM MgSO4, 100 uM EGTA, ZnSO4, 0.1% Tween20; room temperature, 1 h; high values mean tight binding). Conditions: protein: ivt; tags: eGFP (N-terminal); dsDNA, one strand shown.
Procedure, shortened: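 Bead-immobilised tagged transcription factor (full-length or DNA-binding-domain fragment), made in HEK293 lysate or cell-free extract, was incubated with a randomized 40-base DNA library. Binding was for 1 h at room temperature in HEPES/KCl low-stringency buffer with Tween20. After washing and heat elution, bound DNA was PCR-amplified over successive cycles and Illumina-sequenced (~3 million 60 bp reads per sample). Binding signal is a relative k-mer count in selected reads; higher means tighter binding.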

ZNF721 full-length, sequence (Q8TF20 other isoform, or with tags, fused parts or gaps): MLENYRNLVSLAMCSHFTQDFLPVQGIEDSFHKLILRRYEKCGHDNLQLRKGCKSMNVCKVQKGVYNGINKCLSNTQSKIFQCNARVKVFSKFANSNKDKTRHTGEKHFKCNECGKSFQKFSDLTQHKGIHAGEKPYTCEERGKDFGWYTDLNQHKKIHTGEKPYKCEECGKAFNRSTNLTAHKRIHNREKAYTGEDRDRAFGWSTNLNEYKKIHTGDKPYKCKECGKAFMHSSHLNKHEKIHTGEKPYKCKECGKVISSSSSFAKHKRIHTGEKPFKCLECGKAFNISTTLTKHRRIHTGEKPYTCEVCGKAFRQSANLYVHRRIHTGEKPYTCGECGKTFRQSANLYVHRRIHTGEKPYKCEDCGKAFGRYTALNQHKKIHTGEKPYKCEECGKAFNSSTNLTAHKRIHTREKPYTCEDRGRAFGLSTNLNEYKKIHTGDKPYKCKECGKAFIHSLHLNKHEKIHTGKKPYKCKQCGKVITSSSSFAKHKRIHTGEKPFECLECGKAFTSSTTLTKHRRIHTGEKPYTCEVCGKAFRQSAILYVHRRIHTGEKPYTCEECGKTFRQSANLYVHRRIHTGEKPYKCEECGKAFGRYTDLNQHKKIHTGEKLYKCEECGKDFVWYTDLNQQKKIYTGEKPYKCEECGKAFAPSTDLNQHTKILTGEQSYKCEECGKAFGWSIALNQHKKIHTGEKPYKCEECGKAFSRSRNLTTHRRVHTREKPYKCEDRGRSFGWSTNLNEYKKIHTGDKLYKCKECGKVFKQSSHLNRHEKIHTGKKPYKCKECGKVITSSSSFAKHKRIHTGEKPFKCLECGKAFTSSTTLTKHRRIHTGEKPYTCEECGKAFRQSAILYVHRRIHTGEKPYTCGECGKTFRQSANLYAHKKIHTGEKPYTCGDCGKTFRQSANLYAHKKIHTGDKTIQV

| Sequence | binding signal [relative 10-mer count] |
| --- | --- |
| CACCCCCCCG | 0.131 |
| CCCCAACCAC | 0.156 |
| CCTCCCCCAC | 0.216 |
| AGTGTCTCCA | 0.147 |
| CCACCCCCTC | 0.182 |
| CCCACCACGC | 0.108 |
| CCACCCGCCC | 0.235 |
| CCTGCCCCCC | 0.103 |
| CCCCGCGCCC | 0.138 |
| CCCCCACCAC | 0.312 |
| CGTCCCACCC | 0.127 |
| ACAGCGTTAC | 0.102 |
| CCACCCCACA | 0.163 |
| AAAAAAGCTG | 0.303 |
| GCCACCCCCA | 0.107 |
| CCACCCTCCA | 0.123 |
| CCCCAGCCCC | 0.202 |
| CTAAAAAAAA | 0.107 |
| CACGCCCCAC | 0.11 |
| CGAAAAAAAA | 0.137 |

| Sequence | binding signal [relative 10-mer count] |
| --- | --- |
| AGGGGGTGGG | 0.201 |
| CACCACCCCC | 0.276 |
| ACCCCCCTCC | 0.142 |
| CTTCATACTC | 0.167 |
| AGCGTTTCCA | 0.214 |
| GTGGGGTGGA | 0.103 |
| CGCCCCCACC | 0.19 |
| GCATACCCTA | 0.202 |
| CCCCCGCTCC | 0.103 |
| ATCCCACCCC | 0.123 |
| CCCCCCCACC | 0.358 |
| CCCTCCCACC | 0.265 |
| AAGCGTACCC | 0.208 |
| CCCCCACGCC | 0.181 |
| CCACAAAAAA | 0.125 |
| TAAAAAAGCA | 0.179 |
| CCCTCCCCGC | 0.139 |
| CACCCCCACA | 0.116 |
| CCGCCACCCC | 0.307 |
| CACCCCCAAC | 0.118 |

From article PMC13541613, “GHT-SELEX demonstrates unexpectedly high intrinsic sequence specificity and complex DNA binding of many human transcription factors”
